Laboratory results as given in PubChem BioAssay AID1159602 (The Scripps Research Institute Molecular Screening Center, 2016).
About 220 (1%) of roughly 22,000 compounds were called active. The sample as a whole holds a higher share of actives than the screen did. A number with no mark means an inactive call. No stated cut-off is given here; in the data, active means inhibition above about 35%; inactive means the rest.

The compounds below were run against Mitogen-activated protein kinase kinase kinase 5 (Homo sapiens) (UniProt Q99683) (assay: ASK1 kinase inhibitors, primary screen, biochemical, AlphaScreen (AID 1159602;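 further: 0% = median of compound wells and 100% = no enzyme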)). Conditions: AlphaScreen MKK6 phosphorylation by ASK1, luminescence; at 7.44 µM; active compounds read high.
Chain of Mitogen-activated protein kinase kinase kinase 5 (Homo sapiens) (Q99683 whole entry, looked up): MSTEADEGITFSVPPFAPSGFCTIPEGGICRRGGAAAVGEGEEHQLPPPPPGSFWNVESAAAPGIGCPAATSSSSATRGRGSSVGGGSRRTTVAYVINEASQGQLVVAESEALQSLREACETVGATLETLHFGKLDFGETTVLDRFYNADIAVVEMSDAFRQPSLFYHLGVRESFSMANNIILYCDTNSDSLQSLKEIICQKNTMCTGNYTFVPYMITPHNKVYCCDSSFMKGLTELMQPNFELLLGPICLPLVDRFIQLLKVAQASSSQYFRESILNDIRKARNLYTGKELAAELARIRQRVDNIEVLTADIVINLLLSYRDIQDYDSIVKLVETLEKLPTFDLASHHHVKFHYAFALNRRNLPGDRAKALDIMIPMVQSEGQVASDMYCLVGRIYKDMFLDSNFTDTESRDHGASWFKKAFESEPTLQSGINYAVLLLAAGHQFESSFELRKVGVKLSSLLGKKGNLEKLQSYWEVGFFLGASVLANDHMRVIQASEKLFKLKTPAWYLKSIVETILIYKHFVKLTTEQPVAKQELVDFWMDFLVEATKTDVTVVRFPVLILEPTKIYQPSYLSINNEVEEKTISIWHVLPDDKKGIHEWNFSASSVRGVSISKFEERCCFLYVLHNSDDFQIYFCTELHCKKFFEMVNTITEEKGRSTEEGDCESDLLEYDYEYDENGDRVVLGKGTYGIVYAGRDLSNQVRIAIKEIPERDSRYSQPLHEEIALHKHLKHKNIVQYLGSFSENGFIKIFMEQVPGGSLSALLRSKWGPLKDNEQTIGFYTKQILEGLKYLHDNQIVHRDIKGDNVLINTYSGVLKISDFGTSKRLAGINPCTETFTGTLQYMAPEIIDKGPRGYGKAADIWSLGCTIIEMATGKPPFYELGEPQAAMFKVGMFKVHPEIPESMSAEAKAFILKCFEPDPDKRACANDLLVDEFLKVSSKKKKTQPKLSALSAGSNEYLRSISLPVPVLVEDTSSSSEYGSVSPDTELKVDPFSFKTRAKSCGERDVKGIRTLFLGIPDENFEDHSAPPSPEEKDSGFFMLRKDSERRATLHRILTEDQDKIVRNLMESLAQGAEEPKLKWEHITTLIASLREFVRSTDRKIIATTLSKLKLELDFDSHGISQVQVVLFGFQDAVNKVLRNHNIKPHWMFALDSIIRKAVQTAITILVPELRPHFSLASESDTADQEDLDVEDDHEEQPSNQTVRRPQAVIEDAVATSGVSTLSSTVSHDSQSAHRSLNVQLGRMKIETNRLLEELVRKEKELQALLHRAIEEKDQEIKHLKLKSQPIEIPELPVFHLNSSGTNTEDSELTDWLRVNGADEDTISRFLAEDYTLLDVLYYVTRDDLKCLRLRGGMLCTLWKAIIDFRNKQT

Compound	inhibition
O=C1CCCN1CCCNc1nc(-c2ccccc2)nc2nc[nH]c12	-3.38%
COc1ccc(CCNC(=O)c2cccc(-c3ccc(C(N)=O)cc3)n2)cc1	0.41%
c1ccc2[nH]c(CNc3ncnc4nc(N5CCC(N6CCOCC6)CC5)[nH]c34)nc2c1	-21.4%
COc1cc2nc(Nc3nccc4ccccc34)nc(Nc3ccccc3)c2cc1OC	-29.2%
COc1ccc(CCNC(=O)c2ccnc(-c3ccc(C(=O)NC4CC4)cc3)c2)cc1	-2.59%
CN1CCN(c2nc(C3COc4ccccc4O3)nc3ccc(-c4cn[nH]c4)cc23)CC1 (stereo not given)	41.7% (active)
O=C(Nc1ccc(N2CCOCC2)cc1)c1cccc(N2CCC(N3CCOCC3)CC2)n1	13.2%
O=C(Nc1cccc(Cl)c1N1CCC(N2CCCCC2)CC1)c1ccc(Br)o1	9.68%
COc1cc2nc(NCc3ccc4c(c3)OCO4)nc(Nc3ccc(NC(C)=O)cc3)c2cc1OC	18.8%
c1nc(NC2CC2)c2[nH]c(N3CCN(Cc4ccc5c(c4)OCO5)CC3)nc2n1	-10.7%
COc1nc(N)nc(-c2csc3ccccc23)n1	2.99%
c1ccc(-n2cnc3c(NCCN4CCOCC4)nc(Nc4ccc(-n5ccnc5)cc4)nc32)cc1	5.99%
c1cnc(Nc2nc(NC3CC3)c3[nH]cnc3n2)cn1	-8.13%
COc1cc(Nc2nc(N3CCc4ccccc4C3)nc3c2ncn3-c2ccccc2)cc(OC)c1OC	38.8% (active)
O=C1CCCN1CCn1cnc2c(Nc3ccc(N4CCOCC4)cc3)nc(Nc3ccccc3)nc21	13.9%
CCN(CC)C(=O)C1CCCN(c2nc(Nc3ccc(NC(C)=O)cc3)c3ncn(C4CCCCC4)c3n2)C1 (stereo not given)	-11%
COc1cc(Nc2nc(Nc3cccc(N(C)C)c3)nc3nc[nH]c23)cc(OC)c1OC	27%
O=C(NCc1cccc(C(F)(F)F)c1)c1csc(NCc2ccc3c(c2)OCO3)n1	8.66%
CCCNc1nc(N2CCc3ccccc3C2)nc2c1ncn2-c1ccccc1	6.17%
c1ccc(CN2CCC(Nc3nc(N4CCc5ccccc5C4)nc4c3ncn4-c3ccsc3)CC2)cc1	9.04%
Cc1ncn(-c2ccc(Nc3nccc(N4CCc5[nH]ncc5C4)n3)cc2)n1	-13.8%
CCNc1nc(NCCOc2ccccc2)c2ncn(Cc3ccc(C(F)(F)F)cc3)c2n1	-5.64%
Cn1c(C2COc3ccccc3O2)nc2ccc(-c3cn[nH]c3)cc21 (stereo not given)	8.71%
O=C(NCc1nc2ccncc2[nH]1)c1c(F)cccc1F	-12.1%
c1cn(-c2ccc(Nc3nc4ncnc(NC5CC5)c4[nH]3)cc2)cn1	18.6%
CCN(CC)c1nc(NCCCN2CCCC2=O)nc(N2CCC(N3CCOCC3)CC2)n1	2.42%
CNC(=O)c1cc(F)ccc1Nc1cc(Nc2ccc3c(c2)CCC(=O)N3)ncc1C(F)(F)F	2.41%
CC(C)n1cnc2c(Nc3ccc(N4CCOCC4)cc3)nc(Nc3ccncc3)nc21	4.78%

Compound	inhibition
Nc1nc(Nc2ccc(-n3ccnc3)cc2)cc(NC2CCN(Cc3ccccc3)CC2)n1	18.2%
CCN(CC)C(=O)C1CCCN(c2nccc(NCc3nc4ccccc4[nH]3)n2)C1 (stereo not given)	4.76%
CCCN1CCN(c2c(Cl)cccc2NC(=O)Nc2ccc(Br)cc2)CC1	-17.3%
c1nc(Nc2ccc(N3CCOCC3)cc2)cc(N2CCOCC2)n1	3.52%
Nc1nc(Nc2ccc(N3CCOCC3)cc2)cc(-c2ccc3[nH]ccc3c2)n1	41.8% (active)
COc1cc2nc(Nc3cccc(N(C)C)c3)nc(Nc3cc(OC)c(OC)c(OC)c3)c2cc1OC	36.7% (active)
O=C(NCc1ccccc1)c1cnc(NCc2ccc3c(c2)OCO3)s1	-19.1%
CN(C)CCCNC(=O)c1ccc2c(c1)CC(c1nc3ccc(-c4ccnc(N)n4)cc3[nH]1)CO2 (stereo not given)	12.4%
Nc1nc(NCCO)cc(N2CCOCC2)n1	-6.61%
COc1ccc(-c2cccc(C(=O)Nc3ccccc3)n2)cn1	-3.52%
Nc1cccc(-c2nc(NCCc3ccc(O)cc3)c3ncn(Cc4ccc(C(F)(F)F)cc4)c3n2)c1	3.28%
O=C(NCCN1CCOCC1)c1csc(N2CCC(N3CCOCC3)CC2)n1	-5.25%
Nc1nc(N2CCN(c3ccccn3)CC2)nc2c1ncn2-c1ccsc1	1.87%
CN1CCN(c2ccc(-c3cc(Nc4ccc(N5CCOCC5)cc4)nc(N)n3)cc2)CC1	17.6%
O=C(Cc1ccc(Br)cc1)N1CCCC(Nc2cccc3cnccc23)C1 (stereo not given)	-21.7%
CCNc1nc(Nc2cc(OC)c(OC)c(OC)c2)c2ncn(-c3ccsc3)c2n1	8.63%
CC(=O)Nc1ccc(Nc2ccnc(N3CCC(N4CCOCC4)CC3)n2)cc1	-0.1%
CC(C)N(CCNC(=O)c1ccnc(Nc2ccc(C(F)(F)F)cc2)c1)C(C)C	7.8%
O=C(NCc1ccccc1)c1ccnc(Nc2nccc3ccccc23)c1	-2.15%
CC(C)n1cnc2c(NCc3ccccc3)nc(NC3CCC(O)CC3)nc21 (stereo not given)	-16.8%
CC(=O)Nc1ccc(Nc2nc(Nc3ccc(-n4ccnc4)cc3)nc3c2ncn3-c2ccsc2)cc1	4.85%
FC(F)(F)c1cccc(CNc2ncnc3nc(N4CCC(N5CCOCC5)CC4)[nH]c23)c1	-8.59%
Cc1cc(Nc2ccccc2)nc(NCc2cccnc2)n1	-4.25%
c1ccc2c(c1)OCC(c1cnc3ccc(-c4cn[nH]c4)cc3n1)O2 (stereo not given)	14.4%
O=C(NCC(O)c1ccc(Br)cc1)c1cn(-c2cccc3c(=O)[nH]ccc23)nn1 (stereo not given)	13.4%
c1ccc(OCCNc2cc(-c3ccccc3)ncn2)cc1	-16.6%
CN(C)c1cccc(Nc2nc3ccc(C(=O)Nc4ccc(N5CCOCC5)cc4)cc3s2)c1	29%
